What follows are compounds tested on Plasmodium falciparum (assay: GSK_TCMDC: Inhibition of Plasmodium falciparum Dd2 in whole red blood cells, using parasite LDH activity as an index of growth. Test compounds present at 2uM).
Assay type: functional

SMILES | Inhibition [%]
CC(C)c1ncc(-c2ccncc2)c(C2CCC(CNC(=O)c3cccnc3)CC2)n1 (stereo unspecified) | 88
COc1ccccc1-c1csc(C(=O)NCC2CCN(Cc3ccc(C(C)(C)C)cc3)C2)c1.O=C(O)C(F)(F)F (stereo unspecified) | 11
CC(=O)NCCNc1nccc(N2CCc3ncnc(Nc4ccc(OCc5cccc(F)c5)c(Cl)c4)c3C2)n1 | 100
CC(C)c1ccc(-c2noc(SCC(=O)N3CCCCC3C)n2)cc1 (stereo unspecified) | 92
Cc1cc(C(=O)Nc2ccc(-c3ccccc3)cc2)no1 | 94
Cc1[nH]n(-c2cccc(C(F)(F)F)c2)c(=O)c1-c1ccc(Cl)cc1 | 25
O=C(/C=C/c1ccc(Cl)c(Cl)c1)NCCCCCN1CCC(NC(=O)c2ccc(F)c(F)c2)CC1 | 20

What follows are compounds tested on HepG2 (assay: GSK_TCMDC: Percent inhibition of human HepG2 cell line. Test compounds present at 10uM.).
Assay type: functional

SMILES | Inhibition [%]
CCCCCCN(CCCCCC)CCCCNc1c2ccc(Cl)cc2nc2ccc(OC)cc12.Cl | 65
O=C(NC1CCCC1)c1ccc(N2CCC(NCc3cc4cc(Cl)ccc4[nH]3)CC2)cc1 | 21
CCN(CC)CCN(Cc1ccc(-c2ccc(C(F)(F)F)cc2)cc1)C(=O)Cn1c(CCc2ccccc2F)nc(=O)c2ccccc21.O=C(O)C(O)C(O)C(=O)O | 39
O=C(Nc1ccc(Cl)cc1)c1ccc(CN2CCCN(Cc3ccccc3)CC2)cc1.O=C(O)C(F)(F)F | 46
CCOc1c(OC)ccc2c1CCN(CCN1CCC(CNC(=O)c3ccc(-c4ccc(C#N)cc4)cc3)CC1)C2 | 45
O=C(/C=C/c1ccc(Cl)c(Cl)c1)N1CCC(CN2CCC(Cc3c[nH]c4ccccc34)CC2)CC1 | 24
CC(C)c1cccc(C(C)C)c1NC(=O)NNC(=O)c1ccc(CCN2CCC(c3nc(COCC(F)(F)F)c(-c4ccc(F)cc4)o3)CC2)cc1 | 61
CCC(C)OC(=O)C1=C(C)NC2=C(C(=O)CC(c3ccc(OC)c(OC)c3)C2)C1c1ccc(C)o1 (stereo unspecified) | 6
O=C(/C=C/c1ccc(Cl)c(Cl)c1)NCCCCCN1CCC(NC(=O)NC2CCCC2)CC1 | 21
CCn1ccc2c(N3CCCCS3(=O)=O)cc(C(=O)N[C@@H](Cc3ccccc3)[C@H](O)CNC3CCCCC3)cc21 | 1
Cc1cccc2nc(-c3ccc(-c4ccc(CNCCNC(=O)c5ccnn5C)cc4)cc3)[nH]c12.O=C(O)C(F)(F)F | 29
CCOc1ccc(Br)cc1/C=C/C(=O)Nc1ccc(C2CCN(C)CC2)cc1 | 30
Cc1nc2ccc(NC(=O)Nc3ccnc4ccc(C(F)(F)F)cc34)cc2o1 | 20
COc1cc(Br)c(NC(=O)Nc2ccc(C(F)(F)F)c(O[C@@H]3CCN(C)C3)c2)cc1OC.Cl | 10
NC1CCCN(Cc2ccc(-c3cccc(-c4nc5ccccc5[nH]4)c3)cc2)C1.O=C(O)C(F)(F)F (stereo unspecified) | 26
CCc1cccc(-n2c(=O)c3cccnc3n2CC(=O)NC2CCCC2)c1 | 2
O=C(Nc1ccc(-c2nc3ccccc3[nH]2)cc1)C1CCN(Cc2ccc(F)cc2)CC1 | 13
CC1(C)N=C(NC(=O)c2ccc([N+](=O)[O-])cc2)N=C(N)N1OCc1ccc2ccccc2c1 | 64
CC(C)(C)c1ccc(NC(=O)c2ccc(CN3CCCN(Cc4cccc(C#N)c4)CC3)cc2)cc1.O=C(O)C(F)(F)F | 54
O=C(Nc1ccccc1Cl)c1cc2ccccc2cc1O | 2

SMILES | Inhibition [%]
c1ccc(COc2ccc(Cn3ccc(-c4ccc(-n5ccnc5)cc4)n3)cc2)cc1.c1ccc(COc2ccc(Cn3nccc3-c3ccc(-n4ccnc4)cc3)cc2)cc1 | 2
COc1ccc2nccc(N3CCC(SCCNCc4cc5c(cn4)OCCO5)C3)c2n1.Cl (stereo unspecified) | 30
N#Cc1ccc(-c2ccc(C(=O)NC3CCN(CCN4CCc5c(cccc5C(F)(F)F)C4)CC3)cc2)cc1 | 40
CC(C)CSc1cc(C(=O)Nc2cc(Cl)ccc2O)ccn1 | 36
O=C(/C=C/c1ccc(Cl)c(Cl)c1)NCCCCCCN1CCN(C(=O)Nc2cccc(Cl)c2)CC1 | 33
NC1CCN(c2nc(NCCCc3ccc(O)cc3)nc(NCc3ccccc3-c3ccccc3)n2)CC1.O=C(O)C(F)(F)F | 11
CC(C)(C)C1CCc2onc(C(=O)Nc3cc(Cl)ccc3O)c2C1 (stereo unspecified) | 5
CC1CN(c2cnn(C/C=C/c3ccc(NC(=O)c4ccc(Cl)cc4)cc3)c(=O)c2Cl)CC(C)N1.O=C(O)C(F)(F)F (stereo unspecified) | 25
CS(=O)(=O)Nc1cccc(-c2cnc3[nH]cc(-c4ccc(CCC(=O)O)cc4)c3c2)c1 | 7
CNC(=O)NC1=NC(C)(C)N(OCc2ccc(Cl)c(Cl)c2)C(NC(=O)NC)=N1 | 1
Nc1ncc(-c2ccsc2)c2ccc(-c3cnc[nH]3)cc12 | 31
COc1c(C2CCN(CCCCNC(=O)c3ccc(-c4ccc(C#N)cc4)c(O)c3)CC2)ccc2c1CCCC2.Cl | 35
CC(C)c1ncc(-c2ccncc2)c(C2CCC(CNC(=O)c3cccnc3)CC2)n1 (stereo unspecified) | 0
COc1ccccc1-c1csc(C(=O)NCC2CCN(Cc3ccc(C(C)(C)C)cc3)C2)c1.O=C(O)C(F)(F)F (stereo unspecified) | 29
CC(=O)NCCNc1nccc(N2CCc3ncnc(Nc4ccc(OCc5cccc(F)c5)c(Cl)c4)c3C2)n1 | 10
CC(C)c1ccc(-c2noc(SCC(=O)N3CCCCC3C)n2)cc1 (stereo unspecified) | 21
Cc1cc(C(=O)Nc2ccc(-c3ccccc3)cc2)no1 | 6
Cc1[nH]n(-c2cccc(C(F)(F)F)c2)c(=O)c1-c1ccc(Cl)cc1 | 7
O=C(/C=C/c1ccc(Cl)c(Cl)c1)NCCCCCN1CCC(NC(=O)c2ccc(F)c(F)c2)CC1 | 36

From ChEMBL document CHEMBL1157539, “Thousands of chemical starting points for antimalarial lead identification” (Nature, 2010)
